Data published in PubChem BioAssay (Tox21).
Inconclusive results are not listed. Unmarked numbers belong to inactive results. The source made the active and inactive calls. Calls follow the shape of the dose curve; as a rule, active = well fitted cell-killing curve with a large enough effect in the repeat runs; inconclusive = weak or mixed curves, or effect the other way; inactive = no such curve, though single readings can be large or run the other way.

Assay: qHTS assay for small molecule activators of the heat shock response signaling pathway - cell viability counter screen (AID 743209); also: nearly all actives have a fitted effect of over 50% in size
Settings: HSE-bla HeLa viability, CellTiter-Glo luminescence, 5 h; series mostly up to 62.6 µM; activity change, negative = cytotoxicity: at the top concentration
Excerpt: U.S. Tox21 Program National Center for Advancing Translational Sciences [NCATS] NIH Chemical Genomics Center [NCGC] U.S. Environmental Protection Agency [EPA] National Institutes of Environmental Health Sciences [NIEHS] National Toxicology Program [NTP] U.S. Food and Drug Administration [FDA] Tox21 Assay Overview: Various chemicals, environmental and physiological stress conditions may lead to the activation of heat shock response/ unfolded protein response (HSR/UPR). There are three heat shock transcription factors (HSFs) (HSF-1, -2, and -4) mediating transcriptional regulation of the human HSR. To identify the compounds that activate HSR signaling, HSE-bla HeLa cell line (Invitrogen, Carlsbad, CA, USA) containing a beta-lactamase reporter gene under the control of the heat shock response elements was used to screen Tox21 10K compound library. The cytotoxicity of the Tox21 compound library against the HSE-bla HeLa cell line was tested in parallel by measuring the cell viability using CellTiter-Glo assay (Promega, Madison, WI) in the same wells.
Tox21 Assay Protocol Summary: The CellSensor HSE-bla HeLa cells (Invitrogen, Carlsbad, CA, USA) were dispensed at 1500 cells/6uL/well into 1536-well black wall/clear bottom plates using a Multidrop combi (Thermo Fisher Scientific, Waltham, MA) dispenser. After the assay plates were incubated at 37 C and 5% CO2 overnight, 23 nL of compounds dissolved in DMSO, positive controls or DMSO only was transferred to the assay plate by a Pintool station (Kalypsys, San Diego, CA). The plates were incubated at 37 C for 5 h. After 1 uL of LiveBLAzerTM B/G FRET substrate was added using a Flying Reagent Dispenser (FRD, Beckman Coulter, Indianapolis, IN, USA), the plates were incubated at room temperature for 2.5 h, and fluorescence intensity was measured by an Envision plate reader (PerkinElmer, Shelton, CT). For cell viability readout that measures cytotoxicity, 3 ul/well of CellTiter-Glo reagent was added into the assay plates using a FRD. After 30 min incubation at room temperature, the luminescence intensity in the plates was measured using a ViewLux (PerkinElmer) plate reader.
% is scaled to controls: 0 for no effect and ±100 for the full control effect; potency is read from the fitted curve at half-maximal effect.

First: C/C=C(/C(=C/C)c1ccc(OC(C)=O)cc1)c1ccc(OC(C)=O)cc1
Second: COc1ccc2cccc(CCNC(C)=O)c2c1
The “activity change, negative = cytotoxicity” value of the first is lower: -11.7% for the first, -3.56% for the second.

First: C#CCN(C)CCCOc1ccc(Cl)cc1Cl
Second: CNCCCCOc1ccccc1Cc1ccccc1
The “activity change, negative = cytotoxicity” value of the first is lower: -17.2% for the first, 4.26% for the second.

Going from CCCNCC(O)COc1ccccc1C(=O)CCc1ccccc1 (stereo not given) to O=C(OCCc1ccccc1)c1ccccc1, the “activity change, negative = cytotoxicity” value rises from -7.88% to 4.06%.

First: CCCCCCc1ccc(-c2ccc(C#N)cc2)cc1
Second: COc1ccc(-c2nc3ccc(C4=NNC(=O)CC4C)cc3[nH]2)cc1 (stereo not given)
The “activity change, negative = cytotoxicity” value of the first is higher: -12.1% for the first, -13.2% for the second.

First: CCn1cc(C(=O)O)c(=O)c2cnc(N3CCNCC3)nc21
Second: COc1cc2nc(N3CCN(C(=O)C4COc5ccccc5O4)CC3)nc(N)c2cc1OC (stereo not given)
The “activity change, negative = cytotoxicity” value of the first is lower: 2.45% for the first, 19.8% for the second.

First: CCN(CC)c1ccc2c(-c3ccccc3C(=O)O)c3ccc(=[N+](CC)CC)cc-3oc2c1
Second: Cc1oc(-c2ccccc2)nc1CCOc1cccc2c1ccn2CCC(=O)O
The “activity change, negative = cytotoxicity” value of the first is lower: -15.6% for the first, -4.17% for the second.

Compared with O=C1OC(CN2CCOCC2)CN1/N=C/c1ccc([N+](=O)[O-])o1 (stereo not given), O=C(NCC1CN(c2ccc(N3CCOCC3=O)cc2)C(=O)O1)c1ccc(Cl)s1 (stereo not given) is lower in “activity change, negative = cytotoxicity” value: 4.95% for the first, -6.5% for the second.

First: O=C1CCCCCCCCCCCC(=O)OCCO1
Second: C=CCOC(=O)CCC1CCCCC1
The “activity change, negative = cytotoxicity” value of the first is higher: 1.79% for the first, 0.53% for the second.

First: Nc1ncn([C@H]2C[C@H](O)[C@@H](CO)O2)c(=O)n1
Second: CCCCCCCCCCO[C@@H]1O[C@H](CO)[C@@H](O)[C@H](O)[C@H]1O
The “activity change, negative = cytotoxicity” value of the first is higher: 5.34% for the first, -5.01% for the second.

First: CN(C)CCCN1c2ccccc2Sc2ccccc21
Second: Nc1ccccc1S(=O)(=O)c1ccccc1
The “activity change, negative = cytotoxicity” value of the first is higher: 12.6% for the first, -4.86% for the second.

Compared with CCCCC/C=C\C/C=C\CCCCCCCC(=O)NC(C)c1ccccc1 (stereo not given), CCOC(=O)C(O)c1ccccc1 (stereo not given) is lower in “activity change, negative = cytotoxicity” value: -12.3% for the first, -20.8% for the second.

Compared with CCCCNc1ccc(C(=O)OCCOCCOCCOCCOCCOCCOCCOCCOCCOC)cc1, CCOC(=O)COC(=O)c1cc(Oc2ccc(C(F)(F)F)cc2Cl)ccc1[N+](=O)[O-] is lower in “activity change, negative = cytotoxicity” value: 1.83% for the first, -2.78% for the second.

Going from COc1ccnc(CS(=O)c2nc3ccc(OC(F)F)cc3[nH]2)c1OC (stereo not given) to Cc1oc2c(NC(=O)c3c(Cl)cccc3Cl)cccc2c1C(C)(C)O, the “activity change, negative = cytotoxicity” value falls from 7.39% to -2.71%.

Compared with CN1CCN(C(c2ccccc2)c2ccccc2)CC1, CN(C)C(=O)NC1(c2ccccc2)CCN(CC[C@@]2(c3ccc(F)c(F)c3)CN(C(=O)c3ccccc3)CCO2)CC1 is higher in “activity change, negative = cytotoxicity” value: 3.89% for the first, 9.97% for the second.

Compared with CC1(c2ccccc2)OC(C(=O)O)=CC1=O (stereo not given), O=C(O)c1ccccc1Cl is lower in “activity change, negative = cytotoxicity” value: -2.91% for the first, -24.9% for the second.

Going from C=C1[C@H]2CC[C@@H]3[C@H]2C(C)(C)CCC[C@]13C to C[C@@H]1C[C@H]2O[C@@]3(O[C@@H]2C(C)(C)O)[C@H](O)[C@@]2(C)[C@@H]4CC[C@H]5C(C)(C)[C@@H](O[C@@H]6OC[C@@H](O)[C@H](O)[C@H]6O)CC[C@@]56C[C@@]46CC[C@]2(C)[C@@H]13, the “activity change, negative = cytotoxicity” value falls from 11.9% to 10.8%.

Compared with COCCCN1CCC(NC(=O)c2cc(Cl)c(N)c3c2OCC3)CC1, Cc1cccc(C)c1NC(=O)CN(CC(=O)O)CC(=O)O is higher in “activity change, negative = cytotoxicity” value: -8.98% for the first, 16.3% for the second.

For O=C(CS)Nc1ccccc1, the “activity change, negative = cytotoxicity” value was -12.5%.

For C=CC(=O)OCCOCCOCCOCCOC(=O)C=C, the Potency was 34.8 µM (active).
In the case of CCCCCCCCCc1ccc(OCCOCCO)cc1, the Potency is reported as 23 µM (active).

C/C=C/C(=O)CC showed an activity change, negative = cytotoxicity of 2.01% [at 13.2 µM].

Work on C/C(=C(\CCOP(=O)(O)O)SC(=O)c1ccccc1)N(C=O)Cc1cnc(C)nc1N yielded an activity change, negative = cytotoxicity of -16.4% [at 5.95 µM].

For CCC(C)(C)CC, the “activity change, negative = cytotoxicity” value was -17.9% [at 81.1 µM].
